From PubChem BioAssay
PNC inhibitor – High Content Assay for Compounds that inhibit the Assembly of the Perinucleolar Compartment; 3.1% of 140,000 active; activity change (PNC), negative = inhibition, % at 10 µM; PC3M PTB-GFP, PNC prevalence imaging, 16 h; active compounds read low;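 active means readout at or below -70, meaning at least 70% loss of cells showing the perinucleolar compartment, a nuclear body marking cancer cells; inconclusive means readout between -30 and a set limit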
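Compounds are pinned in duplicate onto adhered PC3M cells stably expressing GFP-tagged PTB and incubated 16 h at 37 C. Cells are then fixed, nuclei stained with Hoechst, and PNC-positive cells counted.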
Luc counter – Counterscreen for Luciferase (Kinase-Glo TM) Inhibition; Kinase-Glo luciferase, ATP luminescence, 8 min; Luciferin 4-monooxygenase (Photuris pensylvanica), Q27757; Potency, µM (top dose mostly 38.3 µM), actives largely listed as inhibitors; 0.28% of 200,000 active; active means well fitted inhibition curve with a large enough effect; inconclusive means small, poorly fitted or top-dose-only effect; further: nearly all actives have a fitted effect of over 60% in size
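Compounds were added to a substrate mix at pH 7.2 (50 mM imidazole, 10 uM ATP, within the enzyme's linear range), followed by Kinase-Glo detection reagent; luminescence was measured after 8 minutes at ambient temperature.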
HPGD inh – qHTS Assay for Inhibitors of HPGD (15-Hydroxyprostaglandin Dehydrogenase); 4.3% of 150,000 active; AID 894, 2007; Potency, µM, usual class: inhibitors; purified HPGD, NADH fluorescence kinetic, PGE2 substrate
Target sequence (P15428 whole entry, looked up): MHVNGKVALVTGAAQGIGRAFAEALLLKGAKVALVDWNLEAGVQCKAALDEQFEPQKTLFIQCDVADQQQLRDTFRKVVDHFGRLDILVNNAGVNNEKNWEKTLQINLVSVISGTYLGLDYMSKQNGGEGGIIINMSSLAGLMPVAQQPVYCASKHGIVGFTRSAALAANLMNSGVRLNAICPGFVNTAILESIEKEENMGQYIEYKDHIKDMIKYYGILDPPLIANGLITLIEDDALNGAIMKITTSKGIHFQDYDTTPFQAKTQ
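NADH formation kinetics: reaction with 30 uM PGE2 and 1 mM NAD+ (final), 20 nM enzyme, Tris-HCl pH 8 with Tween 20, after 15 min compound preincubation at room temperature. Fluorescence change, last versus first of five reads.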
ALDH1A1 block – qHTS Assay for Inhibitors of Aldehyde Dehydrogenase 1 (ALDH1A1); 7.3% of 220,000 active; Potency, µM (doses to about 75.3 µM), actives largely listed as inhibitors; Purified ALDH1A1, NADH fluorescence, propionaldehyde substrate; Aldehyde dehydrogenase 1A1 (Homo sapiens), P00352
IMPase inh – qHTS Assay for Identifying the Cell-Membrane Permeable IMPase Inhibitors. AID 901, 2007. CHO-M1 cells, IP1 accumulation, HTRF TR-FRET ratio. 120,000 tested, under 10 active. inhibition (IP1 accumulation), % at 46.1 µM. Inositol monophosphatase 1 (Rattus norvegicus), P97697; active means well fitted curve in the direction sought with a large enough effect in the signal ratio, not every such curve was filed as active; inconclusive means small, poorly fitted or top-dose-only effect, or a change in a side signal; inactive means no such curve, though single readings can be large or run the other way; the % refers to the signal ratio;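 further: cells stimulated with carbachol in lithium chloride buffer; higher means more IMPase inhibition seen as more IP1 and lower FRET ratio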
Target sequence (P97697 whole entry, looked up): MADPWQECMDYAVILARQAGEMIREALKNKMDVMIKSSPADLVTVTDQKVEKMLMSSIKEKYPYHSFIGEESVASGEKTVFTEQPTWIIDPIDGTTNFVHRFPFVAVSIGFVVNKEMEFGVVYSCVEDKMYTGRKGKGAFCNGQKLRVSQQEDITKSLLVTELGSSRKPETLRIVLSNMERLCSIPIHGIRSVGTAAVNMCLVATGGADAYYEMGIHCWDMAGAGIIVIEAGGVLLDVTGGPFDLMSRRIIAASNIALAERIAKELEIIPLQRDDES
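Carbachol-driven Gq signalling in CHO-M1 cells (2000/well) generates IP1. Compounds that block IMPase raise IP1 and so reduce the FRET signal from Eu-anti-IP1 and d2-IP1 after a 10 min room-temperature lysis.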
Lamin A splicing – qHTS Assay for Modulators of Lamin A Splicing; HeLa LMNA splicing GFP/RFP minigene ratio, 48 h; Potency, µM (highest dose often 46.1 µM), actives largely listed as inhibitors; 0.01% of 200,000 active; AID 1487, 2009; active means well fitted inhibition curve with a large enough effect in the signal ratio, with a control signal flat, not every such curve was filed as active; inconclusive means small, poorly fitted or top-dose-only effect, or effect the other way, or a change in a side signal; the % refers to the signal ratio
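S3 HeLa cells stably expressing lamin A-EGFP splicing minigene plus DsRed2, 600 cells/well, 48 h compound exposure at 37C. Laser-scanning cytometry; analysed as GFP (500-530 nm)/RFP (575-640 nm) total intensity ratio; 0.5% DMSO vehicle.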
Numbers stand for hits; . = inactive; ? = inconclusive; / = not tested or not shown; ! = repeats disagree; [ ] = dose if it differs, or a comment. Only some compounds are listed: those with a hit (about 10% of all), similar ones and a draw of the others. Unless noted, the call rests on the fitted dose curve; in most records, active means well fitted inhibition curve with a large enough effect (not every such curve was filed as active); inconclusive means small, poorly fitted or top-dose-only effect, or another doubt; inactive means no such curve, though single readings can be large or run the other way.

SMILES | PNC inhibitor | Luc counter | HPGD inh | ALDH1A1 block | IMPase inh | Lamin A splicing
CC(C)(C)c1ccc(-c2nc(NCc3cccnc3)c3ccccc3n2)cc1 | . | . | . | . | / | ?
c1ccc(C2=Nc3ccccc3SC2c2nc3ccccc3[nH]2)cc1 (stereo not given) | . | . | 35µM | ? | . | ?
CC(C)Cc1nc(N2CCC(C(N)=O)CC2)c2nnn(Cc3ccccc3)c2n1 | . | . | . | . | . | .
CCn1c(=O)c([N+](=O)[O-])c(NCC(O)c2ccccc2)c2ccccc21 (stereo not given) | ? | . | 16µM | ? | / | ?
CCc1cc(SC#N)cc(CC)c1NC(=O)CCl | . | . | ? | 14.1µM | / | ?
CC(C)(C)c1ccc(/C=N/Nc2ccc(C(=O)O)cc2)cc1 | . | . | 14.1µM | . | / | .
COc1cc(C(=O)N/N=C/c2cc([N+](=O)[O-])cs2)cc(OC)c1OC | -103 | . | . | ? | / | ?
O=Nc1ccc(NOC(=O)c2ccccc2Br)cc1 | . | ? | 28.2µM | 12.6µM | / | .
CNC(=S)N/N=C(\C)c1ccc2c(c1)OCO2 | / | . | / | ? | / | ?
COc1ccc2cc(C(=O)N3CCOCC3)sc(=O)c2c1OC | . | . | 22µM | . | . | .
CCCSc1nnc2n(-c3cccc(C)c3)c(=O)c3c4c(sc3n12)CCCC4 | / | / | / | / | . | /
COc1ccc(CNC(=O)c2csnn2)cc1 | . | . | . | 25µM | . | .
CCCCc1ccc(-c2csc(/C(C#N)=C/c3ccc(C)o3)n2)cc1 | . | . | . | . | . | .
O=C(c1cccc(F)c1)N1CCC2(CC1)CN(C(c1ccccc1)c1ccccc1)C2 | / | . | . | ? | / | /
COc1ccc(C)cc1C(=O)CCC(=O)Nc1ccccc1N1CCOCC1 | . | . | . | 28µM | . | .
CCSc1nc2nn(-c3ccccc3)c(=O)c-2c2n1CCCCC2 | . | . | . | 2.5µM | . | .
CCCCNc1nc(C)nc2c1nc(-c1ccccc1)n2CCN1CCCCC1 | / | . | ? | ? | / | /
CCOC(=O)C1=C([Si](C)(C)C)c2ccccc2N(S(=O)(=O)C(F)(F)F)C1C(=O)OCC (stereo not given) | / | . | . | ? | / | /
Cc1ccc(CNC(=O)CCCOc2cc(=O)n(C)c3ccccc23)o1 | . | . | . | 20µM | . | .
Cc1c(Cl)c([N+](=O)[O-])nn1CCCC(=O)Nc1sc2c(c1C(N)=O)CCC(C)C2 (stereo not given) | . | . | 5.01µM | . | . | .
Cc1ccc(-n2c(C)cc(=O)cc2C)c(C)c1 | . | . | . | . | . | .
O=C(Nc1ccc(F)cc1)c1ccccc1 | . | . | . | . | . | .
O=C(c1cc(C(F)(F)F)cc(C(F)(F)F)c1)N1CCC2(CC1)CN(c1ccccn1)C2 | / | . | ? | ? | / | /
COc1cc(O)oc1C=Nc1ccc(C(=O)O)cc1 | / | 12.6µM | / | . | / | .[9.22 µM]
O=C(O)CSc1nnc(-c2ccccc2)o1 | . | . | . | . | . | .
Cc1ccccc1CN1CCN(CC(=O)NCc2ccc3c(c2)OCO3)C1=O | . | . | . | 13µM | . | ?
Nc1nc(-c2ccc([N+](=O)[O-])cc2)cs1 | . | / | / | . | . | .
